Article PMC11006913
Where a chain is given by its changes, count along the chain named.

Legend:
Experiment in all cases: PBM; 200 nM protein, PBS
Conditions in all cases: dsDNA, one strand shown
SIX6 [1] = target: T1, SIX6 (Homo sapiens, UniProt O95475 114-200, L167I)
T1 sequence: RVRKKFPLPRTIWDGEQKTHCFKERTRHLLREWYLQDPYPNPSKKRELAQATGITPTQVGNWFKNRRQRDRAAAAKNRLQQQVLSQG

SIX6 [2] = target: T2, SIX6 (Homo sapiens, UniProt O95475 114-200, L143V)
T2 sequence: T1 sequence with L30V, I54L

SIX6 [3] = target: T3, SIX6 (Homo sapiens, UniProt O95475 114-200, H141N)
T3 sequence: T1 sequence with H28N, I54L

SIX6 [4] = target: T4, SIX6 (Homo sapiens, UniProt O95475 114-200, T165P)
T4 sequence: T1 sequence with T52P, I54L

SIX6 [5] = target: T5, SIX6 (Homo sapiens, UniProt O95475 114-200, L167M)
T5 sequence: T1 sequence with I54M

SIX6 [6] = target: T6, SIX6 (Homo sapiens, UniProt O95475 114-200, L143M)
T6 sequence: T1 sequence with L30M, I54L

SIX6 [7] = target: T7, SIX6 (Homo sapiens, UniProt O95475 114-200, L143I)
T7 sequence: T1 sequence with L30I, I54L

SIX6 [8] = target: T8, SIX6 (Homo sapiens, UniProt O95475 114-200, T165G)
T8 sequence: T1 sequence with T52G, I54L

SIX6 [9] = target: T9, SIX6 (Homo sapiens, UniProt O95475 114-200, T139Q)
T9 sequence: T1 sequence with T26Q, I54L

SIX6 [10] = target: T10, SIX6 (Homo sapiens, UniProt O95475 114-200, T165A)
T10 sequence: T1 sequence with T52A, I54L

SIX6 [11] = target: T11, SIX6 (Homo sapiens, UniProt O95475 114-200, L167V)
T11 sequence: T1 sequence with I54V

SIX6 [12] = target: T12, SIX6 (Homo sapiens, UniProt O95475 114-200)
T12 sequence: T1 sequence with I54L

SIX6 [13] = target: T13, SIX6 (Homo sapiens, UniProt O95475 114-200, T165I)
T13 sequence: T1 sequence with T52I, I54L

HOXA2 [14] = target: HOXA2 (Homo sapiens, UniProt O43364 129-215, R185T)
HOXA2 [15] = target: HOXA2 (Homo sapiens, UniProt O43364 129-215, R185K)
HOXA2 [16] = target: HOXA2 (Homo sapiens, UniProt O43364 129-215, Y150S)
HOXA2 [17] = target: HOXA2 (Homo sapiens, UniProt O43364 129-215)
HOXB6 = HOXB6 (Homo sapiens, UniProt P17509 132-218, K202E)
HOXB6, sequence (P17509 132-218 K202E): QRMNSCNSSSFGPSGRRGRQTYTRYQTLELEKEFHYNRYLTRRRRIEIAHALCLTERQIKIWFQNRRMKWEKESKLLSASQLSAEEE

HOXA2 (Homo sapiens, UniProt O43364 129-215), sequence (O43364 129-215): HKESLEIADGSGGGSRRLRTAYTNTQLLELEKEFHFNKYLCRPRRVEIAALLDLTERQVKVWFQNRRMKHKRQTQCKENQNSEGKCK
HOXA2 (Homo sapiens, UniProt O43364 129-215, R185T), sequence (O43364 129-215 R185T): as the sequence (O43364 129-215) above, with R57T counted along it
HOXA2 (Homo sapiens, UniProt O43364 129-215, R185K), sequence (O43364 129-215 R185K): as the sequence (O43364 129-215) above, with R57K counted along it
HOXA2 (Homo sapiens, UniProt O43364 129-215, Y150S), sequence (O43364 129-215 Y150S): as the sequence (O43364 129-215) above, with Y22S counted along it

Row | Sequence | binding signal (SIX6 [1]) | binding signal (SIX6 [2]) | binding signal (SIX6 [3]) | binding signal (SIX6 [4]) | binding signal (SIX6 [5]) | binding signal (SIX6 [6]) | binding signal (SIX6 [7]) | binding signal (SIX6 [8]) | binding signal (SIX6 [9]) | binding signal (SIX6 [10]) | binding signal (SIX6 [11]) | binding signal (SIX6 [12]) | binding signal (SIX6 [13]) | binding signal (HOXA2 [14]) | binding signal (HOXA2 [15]) | binding signal (HOXA2 [16]) | binding signal (HOXA2 [17]) | binding signal (HOXB6)
1 | CTCCGCCC | 8.91 upbm affinity estimate (log intensity, higher = more binding, comparable within an allelic series) | 8.91 upbm affinity estimate (log intensity, higher = more binding, comparable within an allelic series) | 8.92 upbm affinity estimate (log intensity, higher = more binding, comparable within an allelic series) | 8.95 upbm affinity estimate (log intensity, higher = more binding, comparable within an allelic series) | 8.94 upbm affinity estimate (log intensity, higher = more binding, comparable within an allelic series) | 8.89 upbm affinity estimate (log intensity, higher = more binding, comparable within an allelic series) | 8.86 upbm affinity estimate (log intensity, higher = more binding, comparable within an allelic series) | 8.87 upbm affinity estimate (log intensity, higher = more binding, comparable within an allelic series) | 8.89 upbm affinity estimate (log intensity, higher = more binding, comparable within an allelic series) | 8.96 upbm affinity estimate (log intensity, higher = more binding, comparable within an allelic series) | 8.86 upbm affinity estimate (log intensity, higher = more binding, comparable within an allelic series) | 8.89 upbm affinity estimate (log intensity, higher = more binding, comparable within an allelic series) | 8.95 upbm affinity estimate (log intensity, higher = more binding, comparable within an allelic series) |  |  |  |  | 
2 | CGCGTGGC | 9.04 upbm affinity estimate (log intensity, higher = more binding, comparable within an allelic series) | 8.85 upbm affinity estimate (log intensity, higher = more binding, comparable within an allelic series) | 9.07 upbm affinity estimate (log intensity, higher = more binding, comparable within an allelic series) | 8.86 upbm affinity estimate (log intensity, higher = more binding, comparable within an allelic series) | 8.92 upbm affinity estimate (log intensity, higher = more binding, comparable within an allelic series) | 8.96 upbm affinity estimate (log intensity, higher = more binding, comparable within an allelic series) | 8.93 upbm affinity estimate (log intensity, higher = more binding, comparable within an allelic series) | 9 upbm affinity estimate (log intensity, higher = more binding, comparable within an allelic series) | 9.1 upbm affinity estimate (log intensity, higher = more binding, comparable within an allelic series) | 8.98 upbm affinity estimate (log intensity, higher = more binding, comparable within an allelic series) | 8.96 upbm affinity estimate (log intensity, higher = more binding, comparable within an allelic series) | 8.97 upbm affinity estimate (log intensity, higher = more binding, comparable within an allelic series) | 9.02 upbm affinity estimate (log intensity, higher = more binding, comparable within an allelic series) | 7.16 upbm affinity estimate (log intensity, higher = more binding, comparable within an allelic series) | 10.4 upbm affinity estimate (log intensity, higher = more binding, comparable within an allelic series) | 10.3 upbm affinity estimate (log intensity, higher = more binding, comparable within an allelic series) | 7.31 upbm affinity estimate (log intensity, higher = more binding, comparable within an allelic series) | 
3 | CCGGGCGC | 8.78 upbm affinity estimate (log intensity, higher = more binding, comparable within an allelic series) | 8.67 upbm affinity estimate (log intensity, higher = more binding, comparable within an allelic series) | 8.71 upbm affinity estimate (log intensity, higher = more binding, comparable within an allelic series) | 8.75 upbm affinity estimate (log intensity, higher = more binding, comparable within an allelic series) | 8.72 upbm affinity estimate (log intensity, higher = more binding, comparable within an allelic series) | 8.66 upbm affinity estimate (log intensity, higher = more binding, comparable within an allelic series) | 8.69 upbm affinity estimate (log intensity, higher = more binding, comparable within an allelic series) | 8.73 upbm affinity estimate (log intensity, higher = more binding, comparable within an allelic series) | 8.6 upbm affinity estimate (log intensity, higher = more binding, comparable within an allelic series) | 8.69 upbm affinity estimate (log intensity, higher = more binding, comparable within an allelic series) | 8.69 upbm affinity estimate (log intensity, higher = more binding, comparable within an allelic series) | 8.66 upbm affinity estimate (log intensity, higher = more binding, comparable within an allelic series) | 8.72 upbm affinity estimate (log intensity, higher = more binding, comparable within an allelic series) |  |  |  |  | 
4 | CGGGAAGC | 9.04 upbm affinity estimate (log intensity, higher = more binding, comparable within an allelic series) | 8.99 upbm affinity estimate (log intensity, higher = more binding, comparable within an allelic series) | 9 upbm affinity estimate (log intensity, higher = more binding, comparable within an allelic series) | 9.05 upbm affinity estimate (log intensity, higher = more binding, comparable within an allelic series) | 9.01 upbm affinity estimate (log intensity, higher = more binding, comparable within an allelic series) | 8.96 upbm affinity estimate (log intensity, higher = more binding, comparable within an allelic series) | 9.03 upbm affinity estimate (log intensity, higher = more binding, comparable within an allelic series) | 9.03 upbm affinity estimate (log intensity, higher = more binding, comparable within an allelic series) | 9.07 upbm affinity estimate (log intensity, higher = more binding, comparable within an allelic series) | 9.03 upbm affinity estimate (log intensity, higher = more binding, comparable within an allelic series) | 9.01 upbm affinity estimate (log intensity, higher = more binding, comparable within an allelic series) | 8.93 upbm affinity estimate (log intensity, higher = more binding, comparable within an allelic series) | 8.99 upbm affinity estimate (log intensity, higher = more binding, comparable within an allelic series) |  |  |  |  | 
5 | GGGGGGAC | 8.99 upbm affinity estimate (log intensity, higher = more binding, comparable within an allelic series) | 8.81 upbm affinity estimate (log intensity, higher = more binding, comparable within an allelic series) | 8.96 upbm affinity estimate (log intensity, higher = more binding, comparable within an allelic series) | 8.71 upbm affinity estimate (log intensity, higher = more binding, comparable within an allelic series) | 8.97 upbm affinity estimate (log intensity, higher = more binding, comparable within an allelic series) | 8.91 upbm affinity estimate (log intensity, higher = more binding, comparable within an allelic series) | 8.72 upbm affinity estimate (log intensity, higher = more binding, comparable within an allelic series) | 8.92 upbm affinity estimate (log intensity, higher = more binding, comparable within an allelic series) | 8.93 upbm affinity estimate (log intensity, higher = more binding, comparable within an allelic series) | 9 upbm affinity estimate (log intensity, higher = more binding, comparable within an allelic series) | 8.74 upbm affinity estimate (log intensity, higher = more binding, comparable within an allelic series) | 8.93 upbm affinity estimate (log intensity, higher = more binding, comparable within an allelic series) | 8.96 upbm affinity estimate (log intensity, higher = more binding, comparable within an allelic series) |  |  |  |  | 
6 | CTGCGGAC | 8.88 upbm affinity estimate (log intensity, higher = more binding, comparable within an allelic series) | 8.75 upbm affinity estimate (log intensity, higher = more binding, comparable within an allelic series) | 8.87 upbm affinity estimate (log intensity, higher = more binding, comparable within an allelic series) | 8.83 upbm affinity estimate (log intensity, higher = more binding, comparable within an allelic series) | 8.84 upbm affinity estimate (log intensity, higher = more binding, comparable within an allelic series) | 8.84 upbm affinity estimate (log intensity, higher = more binding, comparable within an allelic series) | 8.83 upbm affinity estimate (log intensity, higher = more binding, comparable within an allelic series) | 8.91 upbm affinity estimate (log intensity, higher = more binding, comparable within an allelic series) | 9.05 upbm affinity estimate (log intensity, higher = more binding, comparable within an allelic series) | 8.83 upbm affinity estimate (log intensity, higher = more binding, comparable within an allelic series) | 8.84 upbm affinity estimate (log intensity, higher = more binding, comparable within an allelic series) | 8.84 upbm affinity estimate (log intensity, higher = more binding, comparable within an allelic series) | 8.85 upbm affinity estimate (log intensity, higher = more binding, comparable within an allelic series) |  |  |  |  | 8.87 upbm affinity estimate (log intensity, higher = more binding, comparable within an allelic series)
